TIM10 inh: growth inhibitors of isogenic TIM10 control yeast, primary screen, counter-screen for tim10-1 yeast inhibitor project, luminescence, uHTS. S. cerevisiae TIM10 strain growth, BacTiter-Glo luminescence, 24 h. inhibition, % at 10 µM. actives 1.4% (n = 330,000). AID 463195, 2010;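 active = inhibition of 40% or more at the single tested concentration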;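 note: wild-type TIM10 isogenic control strain grown at permissive 25 °C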
tim23-1 inh: growth inhibitors of tim23-1 mutant yeast, primary screen, luminescence, uHTS | S. cerevisiae tim23-1 growth, BacTiter-Glo luminescence, 24 h | inhibition, % at 20 µM | actives 1.3% (n = 330,000);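 active = growth inhibition of the mutant yeast at or above 50%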;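 note: temperature-sensitive mutant grown at 25 °C; plate controls were DMSO-treated mutant yeast for no effect and medium wells lacking yeast for full effect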
tim10-1 inh: growth inhibitors of tim10-1 mutant yeast, primary screen, luminescence, uHTS | S. cerevisiae tim10-1 ts strain growth, BacTiter-Glo, 24 h | inhibition, % at 20 µM | actives 2.2% (n = 330,000);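 active = inhibition of at least 40%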;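 note: mutant grown at 25 °C; 0% = DMSO wells with yeast and 100% = wells holding no yeast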
NALP3 yeast inh: NALP3 inflammasome inhibitors in reconstituted yeast, primary screen, luminescence, uHTS. inhibition, % at 10 µM. actives 0.39% (n = 330,000). AID 2825, 2010. Yeast reconstituted NLRP3/ASC/caspase-1, beta-gal luminescence, 24 h;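 active = inhibition of 50% or more; inactive = inhibition below 50%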;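 note: plate controls were induced DMSO wells for no effect and uninduced yeast grown without galactose for full effect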
NALP1 yeast inh: NALP1 inflammasome inhibitors in reconstituted yeast, colorimetric, S. cerevisiae, triplicate retest; S. cerevisiae NALP1/ASC/caspase-1 growth, X-gal OD620, 72 h; inhibition, % at 10 µM; actives 0.61% (n = 280,000); in the data active = inhibition mostly above about 24%, no sharp cut-off; inactive = mostly below about 32%
tim23-1 confirm: tim23-1 mutant yeast growth inhibitors, confirmation, luminescence, single concentration; S. cerevisiae tim23-1 growth, BacTiter-Glo luminescence, 24 h; actives 83% (n = 4,400); inhibition, % at 20 µM; AID 463218, 2010; shares compounds with tim23-1 inh;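 active = inhibition above about 39% in either of two replicate wells at 20 µM, limit read from the data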;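 note: temperature-sensitive tim23-1 mutant grown at 25 °C; 0% = DMSO wells with yeast and 100% = medium wells without yeast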
* = called active by the depositor; x = not tested or not shown. Only some compounds are listed: those with a hit (about 4% of all), similar ones and a draw of the others.

SMILES	TIM10 inh	tim23-1 inh	tim10-1 inh	NALP3 yeast inh	NALP1 yeast inh	tim23-1 confirm
Cc1cc(C)n2nc(C)c(-c3ccc(Cl)cc3)c2n1	14	52*	16	6	-24	30
Cc1cccc(-c2n[nH]c(=S)n2/N=C/c2cccs2)c1	33	51*	10	35	-20	43*
COc1cccc(CNC(=O)CCl)c1	-2	-4	0	-37	10	x
O=C(/C=C/c1ccccc1)Oc1cccc2cccnc12	13	54*	16	35	-22	43*
CCc1ccc(OCCNc2cc(N3CCNC(C)C3)ccc2[N+](=O)[O-])cc1 (stereo not drawn)	18	57*	27	24	x	59*
CCOC(=O)c1cccc(NC(=O)CCc2ccccc2)c1	9	61*	21	6	9	26
COc1ccc(S(=O)(=O)N2CCN(Cc3cccc(OC)c3)CC2)cc1	21	55*	25	22	-34	43*
Cc1cc(Nc2ccccc2)nn1C(=O)c1ccccc1	30	51*	0	7	53	52*
O=C(NCC1CCCO1)c1cn(Cc2ccccc2Cl)nc1-c1ccccc1 (stereo not drawn)	2	24	17	14	x	x
CC(c1ccccc1)n1c(-c2ccc(Cl)cc2)n[nH]c1=S (stereo not drawn)	25	55*	2	24	5	27
CCc1ccc(NS(=O)(=O)c2c(C(=O)N3CCOCC3)c(C)n(C)c2C)cc1	1	13	6	3	14	x
O=C(/C(=C/O)N=Nc1ccccc1)c1ccco1	34	55*	27	11	-2	59*
Cc1ccccc1NC(=S)NC(=O)/C=C/c1ccco1	7	55*	21	26	16	36
CCOc1ccccc1NC(=O)/C=C/c1ccccc1[N+](=O)[O-]	9	15	29	23	29	x
CN(CC(=O)Nc1ccc(Cl)c(Cl)c1)C1CCCCC1	3	14	20	30	12	x
O=C(Cc1cccc(C(F)(F)F)c1)N1CCCC1	-8	0	4	-14	-26	x
C[C@@H]1C(c2cccc(Cl)c2)=NN(c2ccc(Br)cc2)[C@H]1C(=O)N1CCOC1=O	19	52*	28	x	x	38*
CCC(C)c1ccccc1OCC(=O)NN1C(=O)c2ccccc2C1=O (stereo not drawn)	6	34	10	18	16	x
C=CCN1c2ccccc2C(=O)CS1(=O)=O	1	15	9	5	x	x
O=C(Cn1ncc2c1-c1ccccc1OC2)Nc1nc2ccccc2s1	27	62*	12	11	12	57*
C=CCN(c1cccc(C(F)(F)F)c1)S(=O)(=O)c1cccc(C(=O)OCC(=O)Nc2ccccc2)c1	13	4	4	-2	33	x
Cc1ccc2nc(NC(=O)CSc3nnc(C)c(=O)n3N)sc2c1	3	5	-4	-9	19	x
Cc1ccc(OC(C)C(=O)N2CC(=O)Nc3ccccc32)c(C)c1 (stereo not drawn)	16	-1	-13	-8	7	x
CCCC(=O)Nc1nc2ccc(C(=O)OCC)cc2s1	10	22	21	9	34	x
CC1=CCC2C(=O)N(c3ccc4ccccc4n3)C(=O)C2C1 (stereo not drawn)	11	10	14	7	27	x
SMILES	TIM10 inh	tim23-1 inh	tim10-1 inh	NALP3 yeast inh	NALP1 yeast inh	tim23-1 confirm
CC(C)n1c2ccccc2c2nc3ccccc3nc21	20	51*	37	-31	-1	52*
c1ccc2[nH]c(-c3ccncc3)nc2c1	-5	8	-18	13	14	x
CCC(C)NC(=O)c1cc2c(=O)n(CC)c3ccccc3c2s1 (stereo not drawn)	13	52*	34	-2	14	49*
COc1ccc(NC(=O)CN2CCc3ccccc3C2)c([N+](=O)[O-])c1	2	25	7	27	10	x
Cc1ccnc2nc(C(=O)OCC(=O)Nc3ccc([N+](=O)[O-])cc3Br)nn12	5	2	-1	2	x	x
O=C(NC(=S)Nc1ccccc1N1CCOCC1)c1ccc(Br)cc1	29	55*	33	40	-16	54*
Cc1ccc(-c2csc3ncnc(N4CCN(C(=O)c5ccccc5)CC4)c23)cc1	27	37	25	14	17	x
Cc1onc(-c2ccccc2Cl)c1C(=O)N1CCC(C)CC1	-3	14	5	5	0	x
COc1ccc2c(c1)OC[C@H]1[C@H]2N2C(=O)c3cc(C)ccc3NC(=O)[C@@]2(C)[C@H]1c1ccccc1	-5	51*	8	1	x	58*
COc1cccc(/C=N/NC(=O)c2cc(C34CC5CC(CC(C5)C3)C4)[nH]n2)c1	10	66*	9	15	x	41*
Cc1nc2ccc(NC(=O)[C@H](C)N3C(=O)C4CC=CCC4C3=O)cc2s1 (stereo partly drawn)	4	19	9	11	x	x
COc1cc(OC)c(N(C)C(=O)c2cc3c(s2)-c2ccccc2S(=O)(=O)C3)cc1Cl	5	-16	-10	-12	x	x
CC(C)CCSc1nc(N2CCOCC2)c2c(c1C#N)CC(C)(C)OC2	0	60*	8	-6	0	20
Cc1ccc(/C=C2/NC(=O)N(Cc3ccccc3)C2=O)o1	2	68*	25	19	32	58*
Cc1ccc(-c2c(C(=O)NNC(=S)NCC3CCCO3)csc2C)cc1 (stereo not drawn)	2	5	8	6	-8	x
Cc1ccc(Sc2ccc(NC(=O)CCN3C(=O)NC4(CCCC4)C3=O)cc2)c(C)c1	16	23	29	15	x	x
Cc1nn(C)c(C(=O)N/N=C/c2cccc(Oc3ccccc3)c2)c1Br	18	52*	38	25	10	40*
COc1ccc(C2CC(c3ccc(C(F)(F)F)cc3)=NN2c2ccc(S(N)(=O)=O)cc2)cc1 (stereo not drawn)	30	51*	32	x	x	14
CSC1=N/C(=C\c2ccc(C)cc2)C(=O)S1	9	61*	29	16	7	56*
Cc1ccccc1CS(=O)(=O)c1ncc(Cl)c(C(=O)Nc2ccc(F)cc2)n1	6	62*	-1	41	15	-23
Cc1ccnc(NC(=O)CCC(=O)N(CC(=O)NCc2ccc(F)cc2)Cc2ccccc2)c1	-12	12	-4	5	5	x
O=C(Nc1ccc(F)cc1)c1nc(S(=O)(=O)Cc2ccccc2)ncc1Cl	3	61*	31	32	-12	-126

Source: PubChem BioAssay
